Assay results reported in PubChem BioAssay (NCI).
Where “and” joins values, the source holds several entries; their conditions need not be identical. Equal values may be shown once. Compounds without any hit were thinned out: in the full panel of roughly 83,000, 20% have a hit.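 Activity criterion: percent growth below 10, measured after cells in 96-well plates were exposed to a single compound concentration for 48 hours.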 Calls of active or inactive are those of the source.

tested on: HL-60(TB) leukemia; experiment: NCI-60 one-dose screen, 48 h (100 = growth as untreated, 0 = no growth, -100 = all killed); conditions: 10 µM unless noted

Row | SMILES | growth
1 | C#CCC(C(=O)OCC)C(=O)OCC | 101% (inactive)
2 | NCCSC(c1ccccc1)(c1ccccc1)c1ccccc1 | -17.3% (active)
3 | Nc1c(C(=O)Nc2ccncc2)sc2nc3c(cc12)CCCCCC3 | 67.1% (inactive)
4 | Cc1c(C(=O)NCCN2CCOCC2)cn2ncnc(Oc3ccc(NC(=O)Nc4ccc(Cl)c(C(F)(F)F)c4)cc3)c12 | -0.946% (active)
5 | COc1nccc2cc3c(=O)n4c(cc5ccccc54)c(=O)n3c12 | 93.5% (inactive)
6 | CN[C@]12CC3(C=CC(=O)C=C3)O[C@@]1(Cc1ccc(OC)cc1)N(C)C(=O)N2 | -3.53% (active)
7 | O=C(O)c1ccc(-n2cc(/C=N/Nc3ccc(F)cc3)c(-c3cc4ccccc4oc3=O)n2)cc1 | 6.08% (active)
8 | Cc1nc2ccccc2c2nnc(SCC(=O)N(Cc3ccccc3)c3ccccc3)n12 | 105% (inactive)
9 | C=C1C(=O)O[C@H]2[C@H]1CC/C(COC(=O)/C=C/C(=O)NCc1ccc(Cn3c(=O)sn(-c4ccccc4)c3=O)cc1)=C\CC[C@@]1(C)O[C@@H]21 | -54.7% (active)
10 | Nc1cccc(Nc2cc(S(=O)(=O)O)c(N)c3c2C(=O)c2ccccc2C3=O)c1 | 105% (inactive)
11 | N#CC1=C(c2ccc(Cl)cc2)Nc2c(c(-c3ccc(Cl)cc3)nn2-c2ccccc2)C12C(=O)Nc1ccc(Cl)cc12 (stereo not given) | 15.2% (inactive)
12 | COc1ccc(-c2c(-c3nc4ccc(N5CCOCC5)cc4[nH]3)[nH]c(C)c2C(C)=O)cc1 | 4.22% (active)
13 | Cc1[nH]c2ccccc2c(=O)c1CC=C(Cl)Cl | 57.5% (inactive)
14 | Nc1ncnc2c1ncn2C1OC(CO)C(O)C1O (stereo not given) | 65.5% (inactive) and 84.5% (inactive) and 105% (inactive)
15 | C[C@]12C=CC(=O)C=C1CCC1C2[C@@H](O)C[C@@]2(C)C1CC[C@]2(O)C(=O)COC(=O)CCC(=O)O (stereo not given in full) | 104% (inactive)
16 | Fc1ccc2[nH]cc(-c3nonc3-c3c[nH]c4ccc(Br)cc34)c2c1 | 34.5% (inactive)
17 | COc1ccc2[nH]cc(/C=C3\C(=O)Nc4ccccc43)c2c1 | -31.7% (active)
18 | Cc1cc(C)n(Cc2cc(C(C)(C)C)cc(C(C)(C)C)c2)c(=O)c1C#N | 100% (inactive)
19 | O=C(Nc1nc2ccccc2[nH]1)C(=O)Nc1nc2ccccc2[nH]1 | 99.7% (inactive)
20 | O=C1CCC(N2Cc3c(C#CCCCNC(=O)c4cc5c(o4)C(=O)c4ccccc4C5=O)cccc3C2=O)C(=O)N1 (stereo not given) | -1.27% (active)

Row | SMILES | growth
21 | CC(C)(C)n1cc(-c2ccnc(NCCCNS(=O)(=O)c3ccccc3)c2)c(-c2ccccc2)n1 | 38.5% (inactive)
22 | COc1ccc(-c2cnnn2-c2nonc2-n2cccc2)cc1OC | 11% (inactive)
23 | COc1ccc(OC)c(NC=O)c1 | 62.2% (inactive)
24 | CCCNc1nc(SC)nc(-c2cccc(N)c2)c1C#N | 98.9% (inactive)
25 | N#Cc1ccc(OCc2nc(N)nc(N)c2-c2ccc(Cl)c(Cl)c2)cc1 | 21.7% (inactive)
26 | COc1ccc(/C=N/C2=C(C#N)C(c3ccccc3[N+](=O)[O-])c3ccc4ccccc4c3O2)cc1 (stereo not given) | 100% (inactive)
27 | CSc1ccc(C(=O)C[n+]2cccc(C)c2)cc1 | 102% (inactive)
28 | Cn1cnc2c1c(=O)n(CCC(=O)Nc1ccc(F)cc1)c(=O)n2C | 113% (inactive)
29 | O=C(OCCBr)c1ccc(Cl)c([N+](=O)[O-])c1 | 81.7% (inactive)
30 | CC(C)Cc1ccc(C(C)C(=O)NCc2ccc(Cn3c(=O)sn(CCCCl)c3=O)cc2)cc1 (stereo not given) | 102% (inactive) and -23.6% (active)
31 | Cc1ccc(C(=O)c2ccc(C)cc2)cc1 | 92.5% (inactive) and 98.6% (inactive)
32 | COc1ccc2c(c1)OC1=C(C(=O)OC1)C2c1cc(OC)c2c(c1)OCCO2 (stereo not given) | -29.2% (active)
33 | COc1cccc(-n2cc(-c3nc(Nc4cc(C)[nH]n4)c4ccccc4n3)nn2)c1 | 48.1% (inactive)
34 | O=C1NC(=O)N(Cc2ccccc2)CC1Br (stereo not given) | 56.4% (inactive)
35 | C=CCc1cc(C(C)=O)cc(OC)c1O | 71.1% (inactive)
36 | CCOC(=O)C1=CC(=O)CC(C)(C)O1 | 53.2% (inactive) and 69.6% (inactive)
37 | CCN(CC)CC(C)(C)C(=O)/C=C/c1ccc(Cl)c(Cl)c1 | -10.2% (active)
38 | COc1ccc(-c2ccc(-c3ccc(C(=N)N)s3)s2)cc1 | -61.1% (active)
39 | CCCCC(=O)Nc1ncc(Cc2ccc(Cl)cc2)s1 | 66.1% (inactive)
40 | COc1cc(/C=C/C(=O)c2ccc(Nc3ncnc4cc(OC)c(OC)cc34)cc2)cc(OC)c1 | 94.2% (inactive)
